This passage reports remaining activity results from PubChem BioAssay AID602143 (Vanderbilt Specialized Chemistry Center, 2011).

Active and inactive are the calls of the source. Cut-off read from the data, not from the text of the source: active = remaining activity below about 50%; inactive = the rest.

By remaining activity is commonly meant the signal under treatment as a percentage of the control signal.

Sequence of Phospholipase D2 (Homo sapiens) (O14939 whole entry, looked up): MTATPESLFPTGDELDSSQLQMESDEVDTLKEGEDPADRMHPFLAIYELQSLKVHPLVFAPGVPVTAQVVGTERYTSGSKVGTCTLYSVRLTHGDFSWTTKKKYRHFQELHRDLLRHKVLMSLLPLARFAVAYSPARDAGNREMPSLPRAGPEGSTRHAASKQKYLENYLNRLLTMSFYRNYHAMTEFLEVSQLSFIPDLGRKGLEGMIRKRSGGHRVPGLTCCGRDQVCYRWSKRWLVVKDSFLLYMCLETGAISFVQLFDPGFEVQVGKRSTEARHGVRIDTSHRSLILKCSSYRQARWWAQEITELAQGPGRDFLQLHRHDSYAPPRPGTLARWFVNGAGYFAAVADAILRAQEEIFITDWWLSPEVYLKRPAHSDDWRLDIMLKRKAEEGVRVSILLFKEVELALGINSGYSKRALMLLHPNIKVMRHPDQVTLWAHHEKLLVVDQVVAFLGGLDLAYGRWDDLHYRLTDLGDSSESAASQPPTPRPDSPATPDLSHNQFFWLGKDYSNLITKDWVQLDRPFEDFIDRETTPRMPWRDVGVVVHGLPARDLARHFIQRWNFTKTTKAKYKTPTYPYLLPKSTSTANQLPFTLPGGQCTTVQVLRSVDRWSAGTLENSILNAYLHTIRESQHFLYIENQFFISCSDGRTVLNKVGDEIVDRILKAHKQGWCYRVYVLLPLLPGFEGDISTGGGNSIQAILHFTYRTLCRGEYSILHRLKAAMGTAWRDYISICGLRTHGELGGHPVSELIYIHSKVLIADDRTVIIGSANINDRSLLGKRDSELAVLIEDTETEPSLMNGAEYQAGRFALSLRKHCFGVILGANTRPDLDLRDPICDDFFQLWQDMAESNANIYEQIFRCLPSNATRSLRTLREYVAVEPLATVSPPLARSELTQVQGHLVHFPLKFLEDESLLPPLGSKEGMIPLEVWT
Sequence of Phospholipase D2 (Homo sapiens) (O14939 whole entry, looked up): as above

The assay concerns the target Phospholipase D2 (Homo sapiens) (UniProt O14939). Nature of the assay: PLD2 inhibitors in cells, cell-based, HEK293, single concentration (AID 602143).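 Note: tested at 200 nM.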 The conditions noted are these: HEK293 cellular PLD2 activity, percent of control; active compounds read low.
As for `O=C(CCCN1CCC(O)(c2ccc(Cl)cc2)CC1)c1ccc(F)cc1`, the remaining activity was 107% (inactive).

For `O=C(NCCN1CCC(n2c(=O)n(C(=O)c3ccc(Cl)cc3)c3ccccc32)CC1)c1ccc(Cl)cc1`, the remaining activity was 64.5% (inactive). On to `O=C(c1ccc2ccccc2c1)N1CCC(n2c(=O)[nH]c3cc(Cl)ccc32)CC1`, for which the remaining activity is 77.7% (inactive). On to `O=C1c2ccccc2C(=O)N1CCCNc1ccc2ccccc2c1`, for which the remaining activity was 91.8% (inactive). Next, `O=C(NCCN1CCC(n2nnc3ccccc32)CC1)C1CC1c1ccccc1` (stereo not given): 78.1% (inactive); `C[C@@H](CN1CCC(c2nc3ccccc3[nH]2)CC1)NC(=O)c1ccc2ccccc2c1`: 86.5% (inactive). With `C[C@@H](CN1CCC2(CCc3ccccc32)CC1)NC(=O)c1ccc2ccccc2c1` the figure was 104% (inactive); with `O=c1[nH]c2ccccc2n1C1CCN(CCNS(=O)(=O)c2cccc(C(F)(F)F)c2)CC1`, 61.1% (inactive). As to `C[C@@H](CN1CCC(n2c(=O)[nH]c3cc(-c4ccccc4)ccc32)CC1)NC(=O)[C@H]1C[C@@H]1c1ccccc1`, the remaining activity is 79.2% (inactive). Next, `O=C(NCCN1CCC(n2c(=O)[nH]c3ccccc32)CC1)C(c1ccccc1)(c1ccccc1)c1ccccc1`: 93.2% (inactive); `O=C(NCCN1CCC(n2c(=O)[nH]c3cc(I)ccc32)CC1)C1CC1c1ccccc1` (stereo not given): 57.2% (inactive); `O=C(NCCN1CCC(n2c(=O)[nH]c3ccccc32)CC1)C1(c2ccccc2)CCC1`: 86.3% (inactive). Next, `O=C(NCCN1CCC(n2c(=O)[nH]c3ccccc32)CC1)c1ccc2ccc3c4c2c1CC=C4CC=C3`: 79.2% (inactive); `O=C(NCCN1CCC(C(=O)Nc2ccccc2)CC1)c1ccc2ccccc2c1`: 106% (inactive). In the case of `O=c1[nH]c2ccccc2n1C1CCN(CCNS(=O)(=O)c2ccccc2C(F)(F)F)CC1`, the remaining activity is 98% (inactive). Take `CC(=O)c1cccc(NC(=O)NCCN2CCC(n3c(=O)[nH]c4ccccc43)CC2)c1`: the remaining activity is 118% (inactive). Next, `C[C@@H](CN1CCC(n2c(=O)[nH]c3cc(I)ccc32)CC1)NC(=O)c1ccc2ccccc2c1`: 101% (inactive). Turning to `COc1cccc(N2CCN(CCNC(=O)c3ccc(Cl)cc3)CC2)c1`, the remaining activity is 109% (inactive). For the compound `O=C(NCCN1CCC(n2c(=O)[nH]c3ccccc32)CC1)Nc1ccccc1F`, the remaining activity was 105% (inactive).

On to `CN(CCN1CCC(n2c(=O)[nH]c3ccccc32)CC1)C(=O)c1ccc2ccccc2c1`, for which the remaining activity is 101% (inactive). With `O=C1c2ccccc2C(=O)N1CCCN1CCC(n2c(=O)[nH]c3cc(Cl)ccc32)CC1`, the remaining activity is 74.6% (inactive). With `O=c1[nH]c2ccccc2n1C1CCN(CCNS(=O)(=O)c2ccccc2[N+](=O)[O-])CC1` the figure was 108% (inactive). For `Cc1ccc(S(=O)(=O)NCCN2CCC(n3c(=O)[nH]c4ccccc43)CC2)cc1`, the remaining activity is 77.3% (inactive).

As for `O=C(CCc1ccc(F)cc1)NCCN1CCC(n2c(=O)[nH]c3ccccc32)CC1`, the remaining activity was 93.5% (inactive).

On to `NCCN1CCC(n2c(=O)[nH]c3cc(Cl)ccc32)CC1` (tested in a mixture with another compound), for which the remaining activity was 83.1% (inactive). In the case of `O=C(N[C@@H](Cc1ccccc1)CN1CCC(n2c(=O)[nH]c3ccccc32)CC1)c1cnc2ccccc2c1`, the remaining activity is 60.2% (inactive). Next, `Cc1ccccc1NC(=S)NCCN1CCC(n2c(=O)[nH]c3ccccc32)CC1`: 145% (inactive); `O=C(c1ccc(Cl)cc1)N1CCC2(CC1)C(=O)NCN2c1ccccc1`: 69.9% (inactive); `O=C(NCCN1CCC(n2c(=O)[nH]c3cc(Cl)ccc32)CC1)c1ccc(Cl)cc1`: 56.9% (inactive). Take `C[C@@H](CN1CCC2(CC1)CN(S(C)(=O)=O)c1ccccc12)NC(=O)c1ccc2ccccc2c1`: the remaining activity is 115% (inactive).

For `Nc1ccc(C(=O)NCCN2CCC(n3c(=O)[nH]c4ccccc43)CC2)c(F)c1`, the remaining activity was 60.4% (inactive). For the compound `O=C(NCCN1CCC2(C=Cc3ccccc32)CC1)[C@H]1C[C@@H]1c1ccccc1`, the remaining activity was 130% (inactive). Next, `CC(C(=O)NCCN1CCN(c2ccncc2)CC1)(c1ccccc1)c1ccccc1`: 110% (inactive). As for `O=c1[nH]c2ccccc2n1C1CCN(CCNC(=S)Nc2ccccc2F)CC1`, the remaining activity was 87.4% (inactive). Next, `CCOC(=O)CNC(=O)NCCN1CCC(n2c(=O)[nH]c3ccccc32)CC1`: 121% (inactive).

Turning to `O=C(NCCN1CCN(c2ncccn2)CC1)c1ccc(Cl)cc1`, the remaining activity was 106% (inactive).

For the compound `O=C(NCCN1CCN(c2ccncc2)CC1)c1ccccc1-c1ccccc1`, the remaining activity was 83.2% (inactive). Take `O=C(NCCN1CCC(n2nnc3ccccc32)CC1)c1cnc2ccccc2c1`: the remaining activity was 77.7% (inactive). Next, `CC1(C)[C@H]2CC[C@]1(CS(=O)(=O)NCCN1CCC(n3c(=O)[nH]c4ccccc43)CC1)C(=O)C2`: 72.8% (inactive); `C[C@@H](CN1CCC(n2c(=O)[nH]c3ccccc32)CC1)NC(=O)c1ccc(C(F)(F)F)cc1`: 76.2% (inactive).
